Screening results: PubChem, National Center for Advancing Translational Sciences (NCATS)
An excerpt weighted towards active compounds, which were near 4.6% of everything screened.
Tau filament bind – qHTS Assay for Tau Filament Binding | recombinant tau filaments, thioflavin S fluorescence, 15 h; filaments grown with octadecylsulfate alongside compound | Potency, µM (top dose mostly 57.1 µM), for the others: at the highest dose activity change, negative = inhibition | 71,000 tested, 2% active | AID 596, 2007;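 note: % is set by controls: 0 for no effect and ±100 for the full control effect; actives lower thioflavin S fluorescence by blocking filaments or displacing dye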
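Assay mix: 1 uM His-tagged tau, 30 uM sodium octadecylsulfate, thioflavine S dye in HEPES/NaCl/DTT buffer. Compound is added prior to the inducer. Fluorescence after 15 h at 37 C.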
Hsp90 Hop PPI – qHTS Assay for Disrupters of an Hsp90 Co-Chaperone Interaction; 71,000 tested, 0.44% active; Potency, µM (titrated, usually from 57 µM), inactives show at the top dose activity change, negative = inhibition; AlphaScreen TPR2A-His6 binding biotin-Hsp90 C-terminal peptide; Hsp90 C-terminal peptide / TPR2A (Hop) interaction, human; AID 595, 2007; active = well fitted curve in either direction with a large enough effect; inconclusive = small, poorly fitted or top-dose-only effect, or another doubt; note: % is set by controls: 0 for no effect and ±100 for the full control effect
15-hLO inh – qHTS Assay for Inhibitors of 15-hLO (15-human lipoxygenase); Potency, µM (titrated, usually from 57.1 µM), for inactives: top-dose activity change, negative = inhibition, most hits filed as inhibitors; purified 15hLO-1, xylenol orange hydroperoxide absorbance; 74,000 tested, 1.4% active; Polyunsaturated fatty acid lipoxygenase ALOX15 (Homo sapiens), P16050; AID 887, 2007; note: % is set by controls: 0 for no effect and ±100 for the full control effect; nearly all actives have a fitted effect of over 55% in size
Target sequence (P16050 whole entry, looked up): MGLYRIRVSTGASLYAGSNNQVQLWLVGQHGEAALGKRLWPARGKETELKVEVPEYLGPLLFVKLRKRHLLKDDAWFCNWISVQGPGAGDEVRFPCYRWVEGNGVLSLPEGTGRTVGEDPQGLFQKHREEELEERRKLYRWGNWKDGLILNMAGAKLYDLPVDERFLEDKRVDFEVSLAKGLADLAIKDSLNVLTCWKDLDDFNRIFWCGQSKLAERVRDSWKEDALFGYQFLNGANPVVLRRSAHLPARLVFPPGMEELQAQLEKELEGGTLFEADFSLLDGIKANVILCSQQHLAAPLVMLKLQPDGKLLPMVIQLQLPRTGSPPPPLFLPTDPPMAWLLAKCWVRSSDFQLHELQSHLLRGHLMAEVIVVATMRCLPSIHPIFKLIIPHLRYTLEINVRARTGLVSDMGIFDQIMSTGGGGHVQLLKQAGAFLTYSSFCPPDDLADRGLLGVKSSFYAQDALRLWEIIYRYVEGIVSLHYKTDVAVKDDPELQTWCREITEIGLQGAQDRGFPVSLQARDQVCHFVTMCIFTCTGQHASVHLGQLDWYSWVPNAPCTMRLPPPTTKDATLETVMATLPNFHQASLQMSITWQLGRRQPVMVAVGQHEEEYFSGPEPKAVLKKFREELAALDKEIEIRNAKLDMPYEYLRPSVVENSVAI
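Readout: Fe(III)-xylenol orange absorbance, 573-to-405 nm ratio as reaction progress. Enzyme 40 nM purified human 15hLO-1, substrate 50 uM arachidonic acid, 6 min RT after 15 min compound preincubation; Hepes pH 7.5 buffer with Triton X-100.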
GBA mod – Glucocerebrosidase | Lysosomal acid glucosylceramidase (Homo sapiens), P04062 | purified enzyme, resorufin glucoside fluorescence (screen aimed at inhibitors), 20 min | Potency, µM | 48,000 tested, 1.1% active | AID 360, 2006; in the data active = potency below about 15 µM; inconclusive = mostly about 16 µM to 33 µM;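 note: the screen sought inhibitors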
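Wild-type enzyme at 0.2 nM final in 50mM citric acid/KH2PO4, 10mM sodium taurocholate, 0.01% tween-20, pH 5.9, with resorufin beta-D-glucopyranoside at 30 uM final. Compounds titrated, 20 min at RT, red fluorescence read; AC50 from titration.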
USP2a inh – qHTS Assay for Inhibitors of Ubiquitin-specific Protease USP2a | USP2a enzymatic assay, qHTS inhibition | Potency, µM (titrated, usually from 38.3 µM), for inactives: top-dose activity change, negative = inhibition, actives largely listed as inhibitors | 60,000 tested, 0.1% active | AID 927, 2007; note: nearly all actives have a fitted effect of over 60% in size
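20 nM USP2 core + cpd, 30 min RT; add 20 nM Ub-PLA2/20 uM NBD C6-HPC; read Ex460/Em535 at 0 h and 2.5 h. Normalized to NEM; qHTS curve fit/classification.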
PK Bst – Pyruvate Kinase; purified pyruvate kinase, luminescence ATP production; ribose 5-phosphate activator present at AC10; Potency, µM; 51,000 tested, 1.2% active; AID 361, 2006; in the data active = potency below about 11 µM; inconclusive = mostly about 12 µM to 25 µM;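 the screen sought inhibitors and activators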;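 note: scaled between full activation by ribose 5 phosphate and full inhibition by luteolin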
Active calls of the source: *; i = inactive; ? = inconclusive; / = no result shown; [ ] = remark or other dose. Unless noted, calls come from the whole dose curve; as a rule, active = well fitted curve in the direction sought with a large enough effect; inconclusive = small, poorly fitted or top-dose-only effect, or another doubt; inactive = no such curve, though single readings can be large; an effect the other way counts as inactive or inconclusive. Potency is the fitted concentration of half-maximal effect.

SMILES | Tau filament bind | Hsp90 Hop PPI | 15-hLO inh | GBA mod | USP2a inh | PK Bst
O=C(NC1CCCC1)c1ccc2nc[nH]c2c1 | 12.9% | -0.9% | 1.0% | / | -6.1% | >57
O=C1C2=C(Nc3ccccc3SC2c2ccco2)c2ccccc21 (stereo unspecified) | 3.98µM* | ? | ? | / | 22.4% | /
O=C(/C=C/c1ccccc1)c1ccc(O)cc1O | / | / | 20µM* | / | 0.9% | /
N=c1n(CCO)c2ccccc2n1CCOc1ccc(Cl)cc1Cl | 229.1% | -3.3%[2.3 µM] | -4.4% | / | / | /
O=C1C2C3C=CC(C3)C2C(=O)N1CNc1ccc(O)cc1 (stereo unspecified) | 15.8µM* | -12.0% | ? | 11.6* | 191.0% | i
CCCCCOc1ccc(N2C(=O)CC(N(O)c3ccccc3)C2=O)cc1 (stereo unspecified) | 12.6µM* | -2.6% | -5.0% | >76.9 | 4.4% | >57
CCc1ccc2oc(-c3cc(N=Cc4cccc(OC)c4O)ccc3O)nc2c1 | 12.6µM* | -6.9% | -8.6% | >76.9 | 231.1% | 1.35*
CCCCCn1c(-c2ccco2)nc2nc3ccccc3nc21 | 12.6µM* | 9.8% | ? | >76.9 | 27.8% | /
CCOC(=O)N1CCC(n2c(SCC(=O)NCCC3=CCCCC3)nc3ccccc3c2=O)CC1 | -8.0% | -1.3% | 15.8µM* | >76.9 | 6.9% | >57
O=C(CSc1nc2c(cnn2-c2ccc(F)cc2)c(=O)[nH]1)N1CCCc2ccccc21 | 28.9% | -3.6% | -19.8% | / | 32.6% | >57
CC1=C(C(N)=O)C(c2ccncc2)n2nc(-c3ccccc3Cl)nc2N1 (stereo unspecified) | -8.2% | -0.9% | 10.6% | / | / | /
CCn1c(-c2c[nH]c3ccccc23)n[nH]c1=S | -5.3% | -5.6% | -19.1% | 10.8* | 3.7% | /
CC(=O)Nc1ccc(-c2nnn(CC(=O)c3ccccc3)n2)cc1Cl | 3.7% | -3.8% | 5.1% | >76.9 | 8.0% | >57
CN1CCc2c(sc3c2C(=O)NC(/C=C/c2ccco2)N3)C1 (stereo unspecified) | 297.8% | -10.5% | ? | >76.9 | 11.0% | /
O=C(NCCN1CCN(c2ccccc2)CC1)c1cccc(Br)c1 | ? | -8.4% | -0.6% | / | 12.9% | >57
COc1ccc(N(CC(=O)Nc2ccc3c(c2)OCCO3)S(=O)(=O)c2c(C)noc2C)cc1 | 51.5% | -1.7% | -11.2% | 11.9* | 37.0% | >57
Cc1cc(C)n(-c2nnc(C)n2/N=C/c2ccccc2OCc2ccccc2Cl)n1 | 21.9%[11.4 µM] | ? | -9.6%[11.4 µM] | / | 1.0%[7.66 µM] | /
CCCCNC(=O)OC1CCS(=O)(=O)C1 (stereo unspecified) | 6.9% | -1.3% | 14.3% | >76.9 | -4.8% | >57
CCOc1ccc(C(c2nnnn2Cc2ccccc2)N2CCN(C(=O)c3ccco3)CC2)cc1 (stereo unspecified) | 15.9% | -3.1% | -4.5% | >76.9 | / | >57
N=c1c(C(=O)NCc2ccc(F)cc2)cc2c(=O)n3ccccc3nc2n1CCCN1CCOCC1 | 0.794µM* | -0.1% | 3.4% | >76.9 | 6.2% | >57
COc1ccc(CN(C)CCc2ccccn2)c(OC)c1OC | / | / | / | / | / | >25.6
O=C(Nc1nnc(C2CCCCC2)s1)c1ccco1 | -9.8% | -2.5% | -12.3% | >76.9 | -27.2% | >57
Cc1cc(NC(=O)c2ccco2)ncc1NC(=O)Cc1ccccc1 | -27.5% | -3.2% | 7.2% | >76.9 | -1.4% | /
Cc1ccc(N2CC(C(=O)Nc3ccc(S(=O)(=O)N4CCCC4)cc3)CC2=O)cc1 (stereo unspecified) | 2.5% | -2.6% | -9.8% | >76.9 | 38.2% | >57
CCCCNC(=O)CC1Nc2ccccc2NC1=O (stereo unspecified) | -15.4% | 3.0% | -12.1% | / | / | /
SMILES | Tau filament bind | Hsp90 Hop PPI | 15-hLO inh | GBA mod | USP2a inh | PK Bst
CC(=O)c1sc2ccccc2c1OC(=O)c1ccco1 | 8.3% | -1.5% | -3.0% | / | -7.9% | /
CN(C)c1ncc2nc(-c3cc(F)cc(F)c3)c(=O)n(Cc3cccs3)c2n1 | -4.3% | -0.2% | 7.94µM* | / | 97.6% | /
COc1cccc2c1C(=O)c1c(O)c3c(c(O)c1C2=O)C[C@](O)(C(C)=O)C[C@H]3O[C@@H]1C[C@H](N)[C@H](O)[C@H](C)O1 | 1.58µM* | ? | 7.1%[25.6 µM] | / | 48.9%[17.1 µM] | /
COC(=O)C1=C(C)NC(C)=C(C(=O)OC(C)C)[C@H]1c1cccc2nonc12 | -18.9%[25.6 µM] | -5.6%[26 µM] | -1.6%[25.6 µM] | / | 2.7%[17.1 µM] | /
O=C(O)Cn1c(C(F)(F)F)nc2ccccc21 | -3.9% | -3.6% | 8.2% | >76.9 | 1.0% | >57
CCc1cc(C(=O)COc2ccccc2F)c(O)cc1O | -18.2% | -7.5% | 12.6µM* | / | 9.2% | /
CC(CN1c2ccccc2Sc2ccccc21)N(C)C (stereo unspecified) | / | / | -18.8% | / | 4.4% | >25.6
O=S(=O)(c1ccc2c(c1)OCCO2)N1CCN(c2nc3ccccc3s2)CC1 | 12.9% | 0.6% | -10.9% | >76.9 | 31.7% | >57
COc1ccc(NC(=O)C2CCCNC2)cc1OCC(C)C (stereo unspecified) | 25.1µM* | -5.8% | ? | / | 1.5% | /
COc1c(O)cccc1O | / | / | 1.8% | / | -0.3% | /
CCn1c(CC(=O)Nc2ccc(C)cc2)nnc1SCC(=O)NCc1ccccc1 | -1.5% | 1.9% | 3.6% | >76.9 | 15.4% | >57
CCOc1cccc(C2c3c(oc4cc(C)c(C)cc4c3=O)C(=O)N2CCCN(C)C)c1 (stereo unspecified) | 12.6µM* | -2.3% | 10.7% | / | / | /
Cc1ccc(Cl)cc1N1CCN(C(=O)CN2C(=O)c3cccc4cccc2c34)CC1 | 60.7% | 23.9% | -25.8% | >76.9 | 37.2% | 5.3*
C=CCN1C(=O)C2C(C(=O)NCc3ccccc3)C3C=CC2(O3)C1C(=O)NC(C)(C)C (stereo unspecified) | 7.2% | -3.9% | 5.1% | >76.9 | 6.2% | >57
COC(=O)C1=C(C)NC(C)=C([N+](=O)[O-])[C@@H]1c1ccccc1C(F)(F)F | 31.6µM* | -12.4% | -3.2%[25.6 µM] | / | / | /
O=c1c(-c2ccc(Cl)cc2)nc2cncnc2n1Cc1ccc(F)cc1 | ? | 1.7% | -2.2% | / | 97.4% | /
CS(=O)(=O)c1sc2nc(-c3cccs3)cc(-c3ccccc3)c2c1N | 7.94µM* | ? | ? | >76.9 | 19.3% | >57
Cc1ccc2[nH]c(=O)c(-c3nc4cc(C)ccn4c3NCc3ccco3)cc2c1 | 15.8µM* | -6.2% | 11.3% | ? | / | >57
CC(C)(C)NC(=O)C(c1ccncc1)N(C(=O)c1csnn1)C1CC1 (stereo unspecified) | -10.6% | -2.3% | -9.9% | / | 4.6% | 9.09*
CCOC(=O)C1=C(N2CCCCC2)c2cc3c(n2C1=O)CCCC3 | 15.8µM* | -14.7% | ? | / | -12.9% | >11.4
NCCC[C@@H](CC(=O)N[C@@H]1CCNC[C@H]1C(=O)N[C@H](CC(=O)N[C@@H](CCC(=O)O)CC(=O)O)Cc1ccccc1)NC(=O)C[C@H](CO)NC(=O)[C@@H]1CNCC[C@H]1N | -28.9% | 31.6µM* | / | / | / | /
CC(=O)C1=C(C)Nc2cc(C(F)(F)F)ccc2S1 | 31.6µM* | -17.3% | 12.6µM* | / | 7.0% | /
O=c1c2c3nc4ccccc4nc3n(/N=C/c3ccco3)c2ncn1CCC1=CCCCC1 | 7.94µM* | 0.1% | -19.7% | / | 36.2% | /
